# YB-1 expr inh: YB-1 expression inhibition; U2OS, qRT-PCR YB-1 vs CDIP delta delta Cp, 16 h; hits give high values; zero = DMSO, each unit about twofold; delta delta Cp (YB-1 minus CDIP) (test concentration not listed); 0.37% of 30,000 active;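 active = delta delta Cp rounded down to an integer at or above 3, about 3 SD of DMSO wells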;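 also: higher means less YB-1 transcript or more CDIP transcript relative to DMSO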
# ROS inducer: cancer cell ROS induction | AID 624156 | 2% of 46,000 active | ROS induction (% of piperlongumine), % at 10 µM | U2OS ROS induction, H2DCF-DA fluorescence; in the data active = ROS induction above about 79%, passing the limit was not always enough
# A number is an active result; – = inactive; · = no result given. Most compounds without a hit are left out; they make up all but 2.3% or so of the library.
SMILES,YB-1 expr inh,ROS inducer
CCn1c(=N)c(S(=O)(=O)c2ccccc2)cc2c(=O)n3ccccc3nc21,·,94
COc1ccc(CN(C)C[C@H]2Oc3ccc(NC(=O)Nc4cccc5ccccc45)cc3C(=O)N([C@@H](C)CO)C[C@@H]2C)cc1,–,–
Cc1cccc(-c2nc3sc4c(c3c(=O)[nH]2)CCCC4)c1,·,–
Cc1ccc(S(=O)(=O)N(C)C[C@@H]2Oc3ccc(NS(=O)(=O)c4ccc(Cl)cc4)cc3C(=O)N([C@@H](C)CO)C[C@@H]2C)cc1,–,–
CCCCn1c(SCC(=O)NC2CCCC2)nc2c(sc3ccccc32)c1=O,·,–
C[C@@H]1CN([C@H](C)CO)C(=O)Cc2cc(NS(=O)(=O)c3ccc(Cl)cc3)ccc2O[C@H]1CN(C)Cc1ccccc1,–,–
COC(CNc1ncnc2c1c(-c1ccccc1)cn2-c1ccc(C)cc1)OC,·,–
CC(NC(=O)c1cnn2c(C(F)(F)F)cc(-c3cccs3)nc12)c1ccccc1 (configuration not stated),·,84.9
C[C@H](CO)N1C[C@H](C)[C@H](CN(C)Cc2ccc(-c3ccccc3)cc2)Oc2ccc(NS(=O)(=O)c3cccs3)cc2CC1=O,–,78
C[C@@H]1CN([C@H](C)CO)C(=O)Cc2cc(NS(=O)(=O)c3ccccc3)ccc2O[C@H]1CN(C)Cc1ccc(C(F)(F)F)cc1,–,217
CCOC(=O)N1CCC(N/C=C(\C#N)S(=O)(=O)C(C)C)CC1,·,–
C=CCNC(=O)[C@@H]1[C@H]2C(=O)O[C@H](c3ccccc3)[C@H](c3ccccc3)N2[C@H](c2ccccc2OCCO)[C@@]12C(=O)N(C(=O)OCCOC)c1ccccc12,–,183.4
O=C(/C=C/c1ccccc1)OCC1=CC[C@@H]2C(C(=O)O)=CO[C@@H](O[C@@H]3O[C@H](CO)[C@@H](O)[C@H](O)[C@H]3O)[C@H]12,–,–
CN(C)c1ccc(N/C(N)=N/c2nc(C(F)(F)F)cc(C(F)(F)F)n2)cc1,·,–
C[C@H]1CN([C@@H](C)CO)C(=O)c2cccc(NS(C)(=O)=O)c2O[C@@H]1CN(C)Cc1ccc(-c2ccccc2)cc1,–,97.7
CC(=O)[C@@]1(O)CCC2C3CCC4=CC(=O)CC[C@]4(C)C3CC[C@@]21C (some centres not stated),–,155.0
CCCCN1C(C)=NC(C(F)(F)F)(C(F)(F)F)C2=C1CC(C)(C)CC2=O,–,120
Cc1ccc(S(=O)(=O)N(C)C[C@@H]2Oc3ccc(NS(=O)(=O)c4ccc(Cl)cc4)cc3C(=O)N([C@H](C)CO)C[C@@H]2C)cc1,–,–
C[C@@H]1CN([C@H](C)CO)C(=O)c2cccc(NC(=O)Nc3ccc(C(F)(F)F)cc3)c2O[C@H]1CN(C)C,–,–
N=C1/C(=C/c2cccs2)C(=O)N=C2SC=C(c3ccccc3)N12,·,–
C[C@H]1CN([C@@H](C)CO)C(=O)Cc2cc(NC(=O)Cc3ccccc3)ccc2O[C@H]1CN(C)C(=O)Nc1ccccc1,–,–
O=C(C1=C[C@@H](c2ccccc2)C[C@@H](OCc2ccc(CO)cc2)O1)N1CCN(Cc2ccc3c(c2)OCO3)CC1,–,–
Cc1noc(C)c1S(=O)(=O)N(C)C[C@H]1Oc2ccc(NC(=O)CCC(F)(F)F)cc2CC(=O)N([C@@H](C)CO)C[C@@H]1C,–,–
Cc1cc(C(=O)Nc2cccc3c2O[C@H](CN(C)Cc2ccc(C(=O)Nc4ccccc4N)cc2)[C@@H](C)CN([C@@H](C)CO)C3=O)n(C)n1,–,189.2
C[C@H](CO)N1C[C@H](C)[C@@H](CN(C)Cc2ccncc2)Oc2c(NC(=O)c3nc4ccccc4s3)cccc2C1=O,–,–
SMILES,YB-1 expr inh,ROS inducer
O=C1C2CC=CCC2C(=O)N1Cc1ccccc1 (configuration not stated),·,–
COc1cc2c(cc1OC)CN(C(=O)[C@@H]1[C@H]3C(=O)O[C@H](c4ccccc4)[C@H](c4ccccc4)N3[C@H](c3ccc(OCCO)cc3)[C@@]13C(=O)Nc1ccccc13)CC2,–,98
COc1cc(C(=O)NCCC(=O)N2CCN(C)CC2)cc(OC)c1OC,·,–
C[C@H]1CN([C@@H](C)CO)C(=O)Cc2cc(NS(=O)(=O)c3ccc(F)cc3)ccc2O[C@@H]1CN(C)S(=O)(=O)c1ccc(F)cc1,–,–
CCOc1cc(C)c(S(=O)(=O)NCCN2CCOCC2)cc1C,·,–
COc1ccc(OC)c2c1CC(C)(C)n1c(-c3ccc(Cl)cc3)nnc1-2,·,–
C[C@@H]1CN([C@H](C)CO)C(=O)c2cccc(NS(=O)(=O)c3ccccc3)c2O[C@@H]1CN(C)Cc1ccc(Cl)c(Cl)c1,–,–
COc1ccc(NC(=O)Nc2cccc3c2O[C@H](CN(C)C(=O)Nc2c(C)noc2C)[C@H](C)CN([C@@H](C)CO)C3=O)cc1,–,–
C[C@H](CO)N1C[C@H](C)[C@H](CN(C)C(=O)Nc2ccccc2)Oc2ccc(NC(=O)Cc3ccccc3)cc2CC1=O,4.58,–
Cc1cccc(-n2c(N)cc(=O)[nH]c2=S)c1,·,–
Cc1c(-c2ccccc2)nc2sc3c(c2c1N)CCCC3,·,91.7
CCc1cccc(NC(=O)O[C@H]2[C@H](OC(=O)Nc3ccccc3)[C@@H](OC(=O)Nc3ccccc3)[C@@H](OC)O[C@@H]2CO)c1,–,–
COc1ccc(-c2c(C)nn3c(N4CCC(C)CC4)cc(C)nc23)cc1OC,·,93
CCOC(=O)CSc1nc2c(sc(=S)n2-c2ccccc2C)c(=O)n1-c1ccc(F)cc1,·,–
COC(=O)C(CC#Cc1ccc2c(c1)[C@]1(C(=O)N2)[C@H](c2ccc(O)cc2)N2[C@H](c3ccccc3)[C@H](c3ccccc3)OC(=O)[C@H]2[C@@H]1C(=O)N1CCCCCCC1)C(=O)OC,–,–
COc1cccc2ccc(Cl)nc12,–,–
C[C@H]1CN([C@@H](C)CO)C(=O)Cc2cc(NC(=O)Cc3ccccc3)ccc2O[C@H]1CN(C)S(=O)(=O)c1ccccc1,–,–
Cn1cc(C2=C(c3cn(CCCSC(=N)N)c4ccccc34)C(=O)NC2=O)c2ccccc21,–,75.8
CC1CCCN(S(=O)(=O)c2ccccc2)C1 (configuration not stated),·,–
C[C@@H]1CCCCO[C@@H](CN(C)CC2CC2)[C@@H](C)CN([C@H](C)CO)C(=O)c2cc(NC(=O)Nc3ccccc3)ccc2O1,–,–
O=C1CC(N2C(=O)C3CC=CCC3C2=O)C2COC1O2 (configuration not stated),·,91.2
CCOc1cccc(C(=O)Nc2cc3nn(-c4ccccc4)nc3cc2C)c1,·,–
C[C@@H]1CN([C@@H](C)CO)C(=O)c2cc(NC(=O)CCC(F)(F)F)ccc2O[C@@H]1CN(C)C(=O)Nc1ccccc1,–,–
C[C@@H]1CN([C@@H](C)CO)C(=O)c2cc(NC(=O)Cn3cnnn3)ccc2O[C@H]1CN(C)Cc1ccc(C(=O)Nc2ccccc2N)cc1,–,–

# Screening results: PubChem, Broad Institute
